Screening data as filed in PubChem.
Shown are actives, neighbours in structure and some others; about 19% of the full set was active somewhere.
HT1080 IDH1KD tx: HT-1080 IDH1 knockdown cell toxicity (counter line) | HT-1080 IDH1 knockdown viability, ATP luminescence, 48 h | Potency, µM (highest dose often 46.1 µM), for the others: top-dose activity, negative = toxicity, most hits filed as cytotoxic | 2% of 360,000 active;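 further: potency means the concentration at half of the fitted maximal effect; 0% = DMSO wells and -100% = cell-free medium wells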
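Viability of IDH1-knockdown HT-1080 fibrosarcoma cells was assessed by CellTiter-Glo after 48 h at 37 °C with titrated compound; concentration-effect curves were classified by fit quality and response size.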
DT40 TDP1 CPT: growth inhibition of DT40 Tdp1-/-;hTDP1 cells with camptothecin (screen for TDP1 inhibitors); chicken DT40 Tdp1-/-;hTDP1 cells + 20 nM CPT, ATP luminescence, 48 h; Potency, µM (top dose mostly 46.2 µM), without a hit: top-dose activity change, negative = growth inhibition, usual class: inhibitors; 12% of 420,000 active; AID 686979; further: potency means the concentration at half of the fitted maximal effect; nearly all actives have a fitted effect of over 55% in size
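Cell growth measured by CellTiter-Glo luminescence after a minimum 48 h, 37 C compound exposure with 20 nM CPT in Tdp1-knockout DT40 cells stably expressing hTDP1, seeded 400/well; qHTS titration format.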
HT1080NT lethal: kills 2HG-producing HT-1080-NT fibrosarcoma cells. HT-1080-NT fibrosarcoma viability, CellTiter-Glo ATP luminescence, 48 h. Potency, µM (doses to about 46.1 µM), inactives show at the top dose activity, negative = less viability, hits mostly cytotoxic. 1.6% of 360,000 active. AID 686970;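 further: NT is the 2HG producing partner of a matched IDH1 knockdown line; potency means the concentration at half of the fitted maximal effect; 0% = DMSO-treated cells and -100% = media-only wells without cells; nearly all actives have a fitted effect of over 55% in size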
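Luminescent CellTiter-Glo readout after 48 hours of compound exposure at 37 degrees C defined viability of HT-1080-NT cells. Activity was normalized to DMSO wells and cell-free media wells; concentration-response curves were fitted and assigned curve classes.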
IL1B secr inh: inflammasome signaling inhibition, IL-1 beta readout; THP-1 LPS/ATP IL-1B secretion, AlphaLISA, 16 h; stronger effect = lower value; activity change, % at 57.5 µM; 4.7% of 360,000 active; AID 743279; in the data active means activity change below about -50%; inconclusive means mostly about -30% to -49%
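Secreted IL-1B measured by AlphaLISA bead assay after 16 h compound exposure of THP-1 cells; compounds (final up to 57.5 uM) added 1 h before LPS (250 ng/mL) and ATP (1.25 mM) stimulation; lower signal means less secretion.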
DT40 TDP1 no CPT: qHTS for Inhibitors of human tyrosyl-DNA phosphodiesterase 1 (TDP1): qHTS in cells in absence of CPT. DT40 Tdp1-/- hTDP1 cells, no CPT, ATP luminescence, 48 h. Potency, µM (series often up to 46.2 µM), for the others: at the top dose activity change, negative = growth inhibition, actives largely listed as inhibitors. 15% of 420,000 active. AID 686978, 2013; further: potency means the concentration at half of the fitted maximal effect; nearly all actives have a fitted effect of over 55% in size
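A cellular qHTS used chicken DT40 cells lacking endogenous Tdp1 but carrying stably transfected human TDP1. Compounds were applied without camptothecin, and cell growth kinetics were judged by ATP-dependent luminescence after ≥48 hr.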
ELG1 DNA repair: inhibitors of ELG1-dependent DNA repair in HEK293T cells; HEK293T ELG1-luciferase reporter, luminescence, 16 h; DNA damage induced by 5-fluorouridine; Potency, µM (doses to about 46.1 µM), inactives show top-dose activity change, negative = inhibition, usual class: inhibitors; 2.3% of 330,000 active; AID 504467; further: potency means the concentration at half of the fitted maximal effect; nearly all actives have a fitted effect of over 55% in size
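HEK293T cells expressing luciferase-tagged ELG1 (2,000/well) received 5-Fluorouridine plus compound or DMSO for 16 hr at 37 °C. Luciferase was read by ONE-Glo luminescence after 30 min at room temperature.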
Active calls of the source: *; i = inactive; ? = inconclusive; / = no result given. Unless noted, the call rests on the fitted dose curve; in most records, active means well fitted curve in the direction sought with a large enough effect; inconclusive means small, poorly fitted or top-dose-only effect, or another doubt; inactive means no such curve, though single readings can be large; an effect the other way counts as inactive or inconclusive. Unless noted, on the % scale 0 is the no-effect control and ±100 the full control effect.

SMILES	HT1080 IDH1KD tx	DT40 TDP1 CPT	HT1080NT lethal	IL1B secr inh	DT40 TDP1 no CPT	ELG1 DNA repair
Cc1cc(=O)[nH]c(SCC(=O)c2ccc(C(C)C)cc2)n1	-9.4%	-25.7%	-1.0%	21.8	18.4µM*	?
CCC(C(=O)N1CCC(N2CCCCC2)CC1)n1nc(C)c2sc3ccccc3c2c1=O (stereo not given)	-0.4%	-18.8%	-0.2%	2.0	-27.3%	9.3%
O=C(c1ccccc1Oc1ccc(C(F)(F)F)cc1[N+](=O)[O-])N1CCOCC1	2.9%	-4.6%	3.0%	8.7	16.2%	10.3%
CCCNC(=O)COc1coc(CN2CCN(c3ccc(F)cc3)CC2)cc1=O	1.6%	-0.3%	-1.1%	1.9	15.2%	-3.7%
CSc1ncc2c(=O)[nH]c(-c3ccccc3)nc2n1	?	1.9%	?	-73.9*	-9.7%	4.6%
CCN(CC)S(=O)(=O)c1cccc(NC(=O)c2ccc(Br)cc2)c1	-7.5%	?	-9.1%	-70.3*	20.6µM*	?
CC(C)(C)Cc1c(-c2ccc(C#N)cc2)nc2ccc(Cl)cn12	-13.5%	?	-4.8%	-17.7	16.4µM*	/
CN(Cc1ccccc1)C(=O)c1ccc(NC(=O)Cc2ccc(NC(=O)C3CCCN(C(=O)C4CC4)C3)cc2)cc1 (stereo not given)	-1.2%	?	-0.1%	1.4	?	/
Cc1cccc(NC(=S)N/N=C/c2c[nH]c3ccccc23)c1	16.4µM*	2.59µM*	23.1µM*	-22.9	2.59µM*	1.6%
COc1ccccc1N1CCN(C(=O)c2oc3ccccc3c2NC(=O)C(C)Oc2ccccc2)CC1 (stereo not given)	/	?	/	/	16.4µM*	/
Cc1ccc(N2CC(C(=O)N3CCCCC3)CC2=O)cc1C (stereo not given)	0.6%	?	0.8%	7.9	24.8%	12.2%
CN(Cc1nc2ccccc2c(=O)[nH]1)C(=O)c1cccc(S(=O)(=O)N2CCc3ccccc32)c1	-13.0%	?	-15.1%	12.9	?	?
CCC(=O)Nc1cccc(-n2nnnc2SCC(=O)c2ccc(C)c(C)c2)c1	?	?	-8.0%	-91.8*	?	-31.4%
COc1ccc(N2CCCC2=O)cc1S(=O)(=O)N1CCOCC1	4.9%	0.3%	13.6%	1.4	-12.6%	/
O=C(Cn1cc(S(=O)(=O)Cc2ccccc2F)c2ccccc21)NCc1ccccc1	/	-13.3%	/	/	-1.0%	/
COc1ccccc1N1CCN(C(=O)c2ccccc2Oc2ccccc2)CC1	-2.2%	?	-14.0%	-21.4	?	-8.7%
COc1ccc(C(CCN2CCOCC2)c2c(O)cc(OC)cc2OC)cc1 (stereo not given)	3.4%	?	-0.6%	-5.1	?	-1.0%
O=C(Nc1ccc(F)cc1)c1nc[nH]c1C(=O)Nc1ccccc1[N+](=O)[O-]	10.4%	?	7.9%	10.4	1.3µM*	?
Cc1nc2ccccc2nc1SCC(=O)c1ccccc1	-6.4%	?	1.5%	15.1	7.31µM*	?
Cc1cccc(C)c1NC(=O)CN1C(=O)COc2ccccc21	16.8%	12.5%	9.8%	15.1	-2.5%	3.5%
COc1ccc(N=c2oc3cc(O)ccc3cc2C(=O)Nc2ccccn2)cc1OC	10.8%	1.46µM*	18.7%	-28.3	2.06µM*	4.11µM*
CCOc1cc(CNCCO)cc(Br)c1OCc1ccc(Cl)cc1Cl	20.6µM*	16.4µM*	?	-101.5*	14.6µM*	?
CCC(CC)C(=O)Nc1ccc(C(=O)OCc2cc(=O)n3nc(C4CC4)sc3n2)cc1	/	-27.0%	/	/	?	/
COc1ccc(C2=NOC3(CC(=O)N(c4ccc(F)cc4)C3=O)C2)cc1 (stereo not given)	12.1%	1.0%	11.6%	29.8	-5.6%	16.0%
